# This excerpt belongs to a sample that is enriched for the strongest signals.
# B1: GS7807Q-bfa-507-19-507 (Bacteroides fragilis) (protein)
# chain: ASCNKFDDLNTNPDAATKVTAPMLATKLILNITQQGSAKNFVYHSMLSKQIAWSENASDEQYNLFGRTDFDGYTILTNCQKMVDAANEGDKDSYAALAKFMKAYKLFYKSLEVGDIPYSDALKGEEGVQKPKYDTQKEVMRQVLEDLEEAYTLFSSGSDFDGDPIFGGDTENWKKTVVAFELKVLTHLCKKDTDADLKVKERFARLVSSGSLMTSNADNFQLVYSNKAGQLYPFYYTQNKHSDYLMMSSVIIDNLKKFNDYRMFYYASPAKAQTDKGIKDSEWDAYLSIDPSDSYSNISVLYGKGEFCLANLRYTRVPEGEPLMRLSYAEQNFILAEGAVRGWISEDASTYYKKGIEASMNFIADNTPDKEEYTHGRTITQEYIQEYLAQPVIQLSGDKEKDLEMILLQRYLASFLQHPYDAYYDYRRTGYPVLPINPSTNLNTEKNKIPTRWMYPEAEFSYNPDNANEAVQRQYNGSDDVNKLMWILQ
# Experiments:
# Assay in all cases: glycan array binding signal (z-score within array); higher = stronger binding
# Conditions in all cases: glycan notation: IUPAC condensed, linker removed
# Fuc(a1-2)Gal(b1-3)GalNAc = molecular target: Fuc(a1-2)Gal(b1-3)GalNAc
# How it was run: (§1)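 Columns mapping to the same glycan were averaged after glycan names were converted to IUPAC-condensed notation. The data come from 3228 arrays in the Consortium for Functional Glycomics database, limited to those with an available protein sequence. Binding is reported as a within-array Z-score averaged across arrays of one protein sequence and across linkers.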
# [1] = molecular target: Fuc(a1-2)Gal(b1-3)GalNAc(a1-3)[Fuc(a1-2)]Gal(b1-4)Glc
# How it was run: as §1
# [2] = molecular target: Fuc(a1-2)Gal(b1-4)GlcNAc(b1-2)Man(a1-3)[Fuc(a1-2)Gal(b1-4)GlcNAc(b1-2)Man(a1-6)]Man(b1-4)GlcNAc(b1-4)GlcNAc
# How it was run: as §1
# [3] = molecular target: Fuc(a1-2)Gal(b1-4)GlcNAc(b1-3)[Fuc(a1-3)[Gal(b1-4)]GlcNAc(b1-6)]Gal(b1-4)Glc
# How it was run: as §1
# [4] = molecular target: Fuc(a1-2)Gal(b1-4)GlcNAc(b1-6)GalNAc
# How it was run: as §1
# [5] = molecular target: Fuc(a1-2)Gal(b1-4)[Fuc(a1-3)]GlcNAc(b1-3)GalNAc
# How it was run: as §1
# [6] = molecular target: Fuc(a1-2)Gal3S(b1-4)GlcNAc
# How it was run: as §1
# [7] = molecular target: Fuc(a1-2)[Gal(a1-3)]Gal(b1-4)GlcNAc(b1-2)Man
# How it was run: as §1
# [8] = molecular target: Fuc(a1-2)[Gal(a1-3)]Gal(b1-4)[Fuc(a1-3)]Glc
# How it was run: as §1
# [9] = molecular target: Fuc(a1-2)[GalNAc(a1-3)]Gal(b1-3)GlcNAc(b1-6)GalNAc
# How it was run: as §1
# [10] = molecular target: Fuc(a1-2)[GalNAc(a1-3)]Gal(b1-4)GlcNAc(b1-2)Man(a1-3)[Fuc(a1-2)[GalNAc(a1-3)]Gal(b1-4)GlcNAc(b1-2)Man(a1-6)]Man(b1-4)GlcNAc(b1-4)[Fuc(a1-6)]GlcNAc
# How it was run: as §1
# [11] = molecular target: Fuc(a1-3)[Gal(b1-4)]GlcNAc(b1-2)Man(a1-3)[Fuc(a1-3)[Gal(b1-4)]GlcNAc(b1-2)Man(a1-6)]Man(b1-4)GlcNAc(b1-4)[Fuc(a1-6)]GlcNAc
# How it was run: as §1
# [12] = molecular target: Fuc(a1-3)[Gal(b1-4)]GlcNAc6S
# How it was run: as §1
# [13] = molecular target: Gal(a1-3)Gal(b1-4)GlcNAc(b1-2)Man(a1-3)[Gal(a1-3)Gal(b1-4)GlcNAc(b1-2)Man(a1-6)]Man(b1-4)GlcNAc(b1-4)GlcNAc
# How it was run: as §1
# [14] = molecular target: Gal(a1-3)Gal(b1-4)[Fuc(a1-3)]GlcNAc
# How it was run: as §1
# Gal(a1-3)GalNAc = molecular target: Gal(a1-3)GalNAc
# How it was run: as §1
# [15] = molecular target: Gal(a1-3)[Gal(a1-4)]Gal(b1-4)GlcNAc
# How it was run: as §1
# [16] = molecular target: Gal(a1-4)Gal(b1-4)GlcNAc(b1-3)Gal(b1-4)Glc
# How it was run: as §1
# Gal(b1-3)GalNAc(b1-3)Gal = molecular target: Gal(b1-3)GalNAc(b1-3)Gal
# How it was run: as §1
# Gal(b1-3)GlcNAc(b1-2)Man = molecular target: Gal(b1-3)GlcNAc(b1-2)Man
# How it was run: as §1
# [17] = molecular target: Gal(b1-3)GlcNAc(b1-2)[Gal(b1-3)GlcNAc(b1-6)]Man(a1-6)[Gal(b1-3)GlcNAc(b1-2)Man(a1-3)]Man(b1-4)GlcNAc(b1-4)GlcNAc
# How it was run: as §1
# [18] = molecular target: Gal(b1-3)GlcNAc(b1-3)Gal(b1-4)GlcNAc(b1-3)Gal(b1-4)GlcNAc(b1-2)[Gal(b1-3)GlcNAc(b1-3)Gal(b1-4)GlcNAc(b1-3)Gal(b1-4)GlcNAc(b1-6)]Man(a1-6)[Gal(b1-3)GlcNAc(b1-3)Gal(b1-4)GlcNAc(b1-3)Gal(b1-4)GlcNAc(b1-2)Man(a1-3)]Man(b1-4)GlcNAc(b1-4)[Fuc(a1-6)]GlcNAc
# How it was run: as §1
# [19] = molecular target: Gal(b1-3)GlcNAc(b1-3)Gal(b1-4)GlcNAc(b1-6)[Gal(b1-3)GlcNAc(b1-3)]Gal(b1-4)Glc
# How it was run: as §1
# [20] = molecular target: Gal(b1-3)[Fuc(a1-4)]GlcNAc(b1-2)Man(a1-3)[Gal(b1-3)[Fuc(a1-4)]GlcNAc(b1-2)Man(a1-6)]Man(b1-4)GlcNAc(b1-4)[Fuc(a1-6)]GlcNAc
# How it was run: as §1
# [21] = molecular target: Gal(b1-4)GalNAc(b1-3)[Fuc(a1-2)]Gal(b1-4)GlcNAc
# How it was run: as §1
# Gal(b1-4)GlcNAc(b1-2)Man = molecular target: Gal(b1-4)GlcNAc(b1-2)Man
# How it was run: as §1
# [22] = molecular target: Gal(b1-4)GlcNAc(b1-2)Man(a1-6)Man(b1-4)GlcNAc(b1-4)GlcNAc
# How it was run: as §1
# [23] = molecular target: Gal(b1-4)GlcNAc(b1-2)[Gal(b1-4)GlcNAc(b1-6)]Man(a1-6)[GlcNAc(b1-4)][Gal(b1-4)GlcNAc(b1-2)[Gal(b1-4)GlcNAc(b1-4)]Man(a1-3)]Man(b1-4)GlcNAc(b1-4)[Fuc(a1-6)]GlcNAc
# How it was run: as §1
# [24] = molecular target: Gal(b1-4)GlcNAc(b1-3)Gal(b1-4)GlcNAc(b1-2)Man(a1-3)[Gal(b1-4)GlcNAc(b1-3)Gal(b1-4)GlcNAc(b1-2)Man(a1-6)]Man(b1-4)GlcNAc(b1-4)GlcNAc
# How it was run: as §1
# [25] = molecular target: Gal(b1-4)GlcNAc(b1-3)Gal(b1-4)GlcNAc(b1-3)Gal(b1-4)GlcNAc
# How it was run: as §1
# [26] = molecular target: Gal(b1-4)GlcNAc(b1-3)Gal(b1-4)GlcNAc(b1-3)Gal(b1-4)GlcNAc(b1-3)Gal(b1-4)GlcNAc(b1-3)Gal(b1-4)GlcNAc(b1-2)Man(a1-3)[Gal(b1-4)GlcNAc(b1-3)Gal(b1-4)GlcNAc(b1-3)Gal(b1-4)GlcNAc(b1-3)Gal(b1-4)GlcNAc(b1-3)Gal(b1-4)GlcNAc(b1-2)Man(a1-6)]Man(b1-4)GlcNAc(b1-4)GlcNAc
# How it was run: as §1
binder,measurement,setting,value
B1,glycan array binding signal (z-score),Fuc(a1-2)Gal(b1-3)GalNAc,-1.06
same,glycan array binding signal (z-score),[1],-0.063
same,glycan array binding signal (z-score),[2],6.11
same,glycan array binding signal (z-score),[3],0.636
same,glycan array binding signal (z-score),[4],4.43
same,glycan array binding signal (z-score),[5],1.5
same,glycan array binding signal (z-score),[6],-0.3
same,glycan array binding signal (z-score),[7],-0.226
same,glycan array binding signal (z-score),[8],1.42
same,glycan array binding signal (z-score),[9],-0.083
same,glycan array binding signal (z-score),[10],-0.243
same,glycan array binding signal (z-score),[11],-0.03
same,glycan array binding signal (z-score),[12],-1.03
same,glycan array binding signal (z-score),[13],3.33
same,glycan array binding signal (z-score),[14],0.431
same,glycan array binding signal (z-score),Gal(a1-3)GalNAc,-0.197
same,glycan array binding signal (z-score),[15],0.361
same,glycan array binding signal (z-score),[16],-0.723
same,glycan array binding signal (z-score),Gal(b1-3)GalNAc(b1-3)Gal,0.094
same,glycan array binding signal (z-score),Gal(b1-3)GlcNAc(b1-2)Man,-0.443
same,glycan array binding signal (z-score),[17],0.94
same,glycan array binding signal (z-score),[18],3.08
same,glycan array binding signal (z-score),[19],3.63
same,glycan array binding signal (z-score),[20],3.07
same,glycan array binding signal (z-score),[21],0.8
same,glycan array binding signal (z-score),Gal(b1-4)GlcNAc(b1-2)Man,0.859
same,glycan array binding signal (z-score),[22],0.767
same,glycan array binding signal (z-score),[23],-0.993
same,glycan array binding signal (z-score),[24],3.08
same,glycan array binding signal (z-score),[25],0.693
same,glycan array binding signal (z-score),[26],-0.15
